TDP1 cell CPT: qHTS for Inhibitors of human tyrosyl-DNA phosphodiesterase 1 (TDP1): qHTS in cells in presence of CPT. chicken DT40 Tdp1-/-;hTDP1 cells + 20 nM CPT, ATP luminescence, 48 h. Potency, µM (series often up to 46.2 µM), inactives show top-dose activity change, negative = growth inhibition, usual class: inhibitors. 420,000 tested, 12% active; note: nearly all actives have a fitted effect of over 55% in size
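Cell growth measured by CellTiter-Glo luminescence after a minimum 48 h, 37 C compound exposure with 20 nM CPT in Tdp1-knockout DT40 cells stably expressing hTDP1, seeded 400/well; qHTS titration format.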
HT1080 IDH1KD tx: qHTS for induction of synthetic lethality in tumor cells producing 2HG: qHTS for the HT-1080-IDH1KD cell line; HT-1080 IDH1 knockdown viability, ATP luminescence, 48 h; Potency, µM (series often up to 46.1 µM), without a hit: at the top dose activity, negative = toxicity, actives largely listed as cytotoxic; 360,000 tested, 2% active; AID 686971, 2013;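 note: 0% = DMSO wells and -100% = cell-free medium wells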
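After a 2 h attachment period, IDH1KD HT-1080 cells took pin-transferred compound for 48 h at 37 °C; ATP-based luminescence after 10 min room-temperature reagent incubation reported viability.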
HT1080-NT tox: qHTS for induction of synthetic lethality in tumor cells producing 2HG: qHTS for the HT-1080-NT fibrosarcoma cell line. HT-1080-NT fibrosarcoma viability, CellTiter-Glo ATP luminescence, 48 h. Potency, µM (top dose mostly 46.1 µM), for inactives: top-dose activity, negative = less viability, actives largely listed as cytotoxic. 360,000 tested, 1.6% active;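 note: NT is the 2HG producing partner of a matched IDH1 knockdown line; 0% = DMSO-treated cells and -100% = media-only wells without cells; nearly all actives have a fitted effect of over 55% in size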
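A 48-hour cytotoxicity screen used HT-1080-NT cells plated 2 hours before compound delivery. ATP-based CellTiter-Glo luminescence measured viability, normalized to DMSO and no-cell controls.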
KB-3-1 cytotox: qHTS assay for MDR1-selective chemotherapeutics: Primary screen using the parental adenocarcinoma cell KB-3-1; KB-3-1 viability, CellTiter-Glo ATP luminescence, 72 h; Potency, µM (series often up to 46.1 µM), hits mostly cytotoxic; 400,000 tested, 1.4% active; note: nearly all actives have a fitted effect of over 60% in size
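KB-3-1 cells, DMEM (no phenol red) + 10% FBS; compound by pin transfer, 72 h, 37 °C. Readout: CellTiter-Glo luminescence after 10 min. Data normalized, curve-fitted.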
KB-V1 MDR tox: qHTS assay for MDR1-selective chemotherapeutics: Primary screen using the drug-selected MDR subline cells KB-V1. Potency, µM (highest dose often 46.1 µM), most hits filed as cytotoxic. 400,000 tested, 3.4% active. AID 1347076, 2019. KB-V1 MDR cells viability, CellTiter-Glo, 72 h; note: nearly all actives have a fitted effect of over 60% in size
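Following 72 h at 37 degrees C with compound, KB-V1 cell viability was read by CellTiter-Glo luminescence, medium being phenol-red-free DMEM plus 10% FBS; concentration-response parameters came from normalized, curve-fitted qHTS data.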
DT40 TDP1 no CPT: qHTS for Inhibitors of human tyrosyl-DNA phosphodiesterase 1 (TDP1): qHTS in cells in absence of CPT | 420,000 tested, 15% active | Potency, µM (doses to about 46.2 µM), for inactives: at the highest dose activity change, negative = growth inhibition, usual class: inhibitors | DT40 Tdp1-/- hTDP1 cells, no CPT, ATP luminescence, 48 h; note: nearly all actives have a fitted effect of over 55% in size
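A cellular qHTS used chicken DT40 cells lacking endogenous Tdp1 but carrying stably transfected human TDP1. Compounds were applied without camptothecin, and cell growth kinetics were judged by ATP-dependent luminescence after ≥48 hr.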
The depositor's hits bear a star; i = inactive; ? = inconclusive; . = no result shown. Compounds with a hit are over-represented: about 19% of the library has one in this group of screens. Calls come from the whole dose curve; as a rule, active = well fitted curve in the direction sought with a large enough effect; inconclusive = small, poorly fitted or top-dose-only effect, or another doubt; inactive = no such curve, though single readings can be large; an effect the other way counts as inactive or inconclusive. Unless noted, % is set by controls: 0 for no effect and ±100 for the full control effect; potency is the fitted concentration of half-maximal effect.

SMILES | TDP1 cell CPT | HT1080 IDH1KD tx | HT1080-NT tox | KB-3-1 cytotox | KB-V1 MDR tox | DT40 TDP1 no CPT
Cc1cc(N/N=C/c2ccccc2Cl)nc(NCc2ccccc2)n1 | 4.6µM* | ? | ? | ? | ? | 4.1µM*
O=C(CCCc1nc(-c2ccco2)no1)Nc1ccccc1[N+](=O)[O-] | -4% | . | . | . | . | -21%
CC(C)c1ccccc1NC(=O)CCc1nc2ccccc2s1 | -27% | -2% | 0% | i | 18µM* | ?
COc1ccc(Cn2c(CCC(=O)Nc3cccc(Cl)c3)nc3cccnc32)cc1 | -13% | . | . | i | i | -22%
O=C(NCCc1ccccc1)C1CCC(=O)N1C1CCCC1 (stereo not drawn) | 8% | 26% | 24% | i | i | 2%
Brc1cccc[n+]1CCCC[n+]1ccccc1Br | 8.9µM* | . | . | i | i | 16µM*
Cc1nc2cc(-c3ccccc3)nn2c(N)c1-c1ccccc1 | -11% | 0% | 16% | i | i | ?
COc1ccc(Br)cc1CNC(=O)CCc1nc(-c2ccccc2F)no1 | 16µM* | -11% | -4% | i | i | ?
O=C(c1ccc(Cl)c(Cl)c1)N1CCC(O)(CN2CCOCC2)CC1 | 7% | 2% | -4% | i | i | 1%
Cc1cc(C(=O)COc2cccnc2[N+](=O)[O-])c(C)n1Cc1ccco1 | ? | 21µM* | ? | ? | ? | 26µM*
c1ccc(-n2nnnc2SCc2cccc(CSc3nnnn3-c3ccccc3)n2)cc1 | ? | -13% | -9% | i | ? | 13µM*
COc1ccc(-c2csc(C(C)(O)c3ccccc3)n2)cc1 (stereo not drawn) | 16µM* | ? | ? | i | i | ?
O=S(=O)(c1ccc(F)cc1)n1ccc(-c2cccc(OCc3c(F)cccc3Cl)c2)n1 | -3% | -8% | -6% | ? | 21µM* | ?
CCN(CC)c1ccc(/C=N/n2c(-c3ccccc3Br)n[nH]c2=S)cc1 | ? | -30% | ? | i | i | 18µM*
CCc1cc2c(cc3c(=O)n(CCCC(=O)NCc4ccccc4Cl)nc(CC)n32)s1 | ? | . | . | . | . | 23µM*
COc1ccc(C(C)(O)c2nc(-c3ccc(F)c(Cl)c3)cs2)cc1 (stereo not drawn) | ? | ? | ? | i | i | ?
CC(C)N1CCC1(C)C(=O)Nc1cccc2ccccc12 (stereo not drawn) | ? | -3% | 1% | i | i | ?
CCC(=O)N1N=C(c2ccc(C)cc2)CC1c1ccco1 (stereo not drawn) | 21µM* | 2% | 2% | i | i | 13µM*
CCC(=O)Nc1cccc(C(=O)N(Cc2ccccc2)Cc2ccccc2)c1 | ? | 4% | -2% | i | i | ?
CCOc1ccccc1-c1ccc(C(=O)NCc2ccc(Cl)cc2)o1 | ? | -7% | -5% | . | i | ?
CSc1ccc(CCNC(=O)Cn2c(C)c3cnn(-c4ccccc4)c(=O)c3c2C)cc1 | ? | . | . | i | i | -17%
CC(C)(C)c1ccc(-c2n[nH]c(=S)n2CC2CCCO2)cc1 (stereo not drawn) | ? | 15% | 4% | i | i | 16µM*
COC(=O)c1cnn(-c2ccc(F)cc2F)c1/C=N/NC(N)=S | ? | -10% | ? | i | ? | ?
O=C(NCc1cccc(C(F)(F)F)c1)c1ccc2sc([C@H]3C[C@H](O)[C@@H](CO)O3)nc2c1 | ? | -7% | 3% | i | i | 16µM*
CCOc1ccc(NC(=O)Cn2cc(C(=O)c3ccc(CC)cc3)c(=O)c3cc4c(cc32)OCO4)cc1 | ? | . | . | i | ? | ?
SMILES | TDP1 cell CPT | HT1080 IDH1KD tx | HT1080-NT tox | KB-3-1 cytotox | KB-V1 MDR tox | DT40 TDP1 no CPT
NC(=O)c1cc(Cc2ccccc2)sc1NC(=O)c1ccco1 | ? | ? | ? | ? | 9.2µM* | 12µM*
Cc1ccc(S(=O)(=O)N2CCN(C(=O)c3cc4c(s3)CCC(C)C4)CC2)cc1 (stereo not drawn) | ? | 3% | 2% | i | i | 16µM*
COc1ccc(-c2cc(C(=O)N/N=C/c3ccc4c(c3)OCO4)c3ccccc3n2)c(OC)c1 | 9.2µM* | -23% | -21% | i | i | 1.8µM*
COc1ccc(OC)c(NC(=O)c2ccc(-c3csc(C)n3)cc2)c1 | ? | -12% | -25% | i | ? | ?
COC(=O)[C@@]1(Cc2ccccc2)[C@H]2C(=O)N(Cc3ccccc3)C(=O)[C@H]2[C@H]2CN=C(SCC3CC3)N21 | ? | 7% | 3% | i | i | 23µM*
C=CCN(c1ccc(C(=O)Nc2ccc(C)c(C)c2)cc1)S(C)(=O)=O | -24% | -4% | -1% | i | 21µM* | ?
CC(=O)N1CCc2c(sc3c2c(=O)n(-c2ccccc2)c(=O)n3CC(=O)c2ccc(Cl)cc2)C1 | -21% | . | . | i | i | ?
O=C(NCc1ccccc1)c1cccn1-c1nnc(N2CCCC2)s1 | -21% | . | . | i | i | ?
CCCC(=O)N1CC(=O)Nc2ccc(Cl)cc2C1c1ccccc1 (stereo not drawn) | ? | . | . | i | i | ?

High-throughput results (PubChem)
